Reference: PubChem BioAssay (NCATS)
Records with an inconclusive call do not appear. A call without a number means that no potency is given here. A number with no mark means an inactive call. The source made the active and inactive calls. Unless noted, the call rests on the fitted dose curve; in most records, active means well fitted curve in the direction sought with a large enough effect; inconclusive means small, poorly fitted or top-dose-only effect, or another doubt; inactive means no such curve, though single readings can be large; an effect the other way counts as inactive or inconclusive.

Tests used:
[1] = qHTS to identify inhibitors of the type 1 interferon - major histocompatibility complex class I in skeletal muscle: primary screen against the NCATS Mechanism Interrogation Plate v5.0 (MIPE) Libary (AID 1347411); further: nearly all actives have a fitted effect of over 65% in size; further: potency means the concentration at half of the fitted maximal effect
Outline: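 IFN-beta-driven (4 ng/ml) HLA-B-HiBit expression in CRISPR-tagged C25cl48 myoblasts; compounds 11-pt, 1:3, max 46 uM, 24 hr exposure; lytic NanoLuc complementation luminescence.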

[2] = molecular target: Calcium and integrin-binding protein 1 (Homo sapiens) (UniProt Q99828); test: Primary qHTS for Identification of Calcium Integrin Binding Protein 1 (CIB1) Competitor (AID 1508620);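 further: GST tagged CIB1 binding a fluorescein labelled alphaIIb integrin peptide tracer; top concentration of the series differs between compounds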
Calcium and integrin-binding protein 1 (Homo sapiens), sequence (Q99828 whole entry, looked up): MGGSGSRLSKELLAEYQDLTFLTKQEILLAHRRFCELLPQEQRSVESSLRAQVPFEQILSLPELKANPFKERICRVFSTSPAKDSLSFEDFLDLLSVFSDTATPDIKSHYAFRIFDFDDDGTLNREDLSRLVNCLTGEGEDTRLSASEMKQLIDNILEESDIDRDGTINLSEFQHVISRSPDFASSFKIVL
Outline: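 Fluorescence polarization competition: CIB1-GST (1 uM final) preincubated with compound 15 min at room temperature, then FITC-labeled alphaIIb peptide (100 nM final) added for another 15 min. Polarization read at Ex 480/Em 540.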

[3] = Primary qHTS for small molecule stabilizers of the endoplasmic reticulum resident proteome: Secreted ER Calcium Modulated Protein (SERCaMP) assay (AID 1508630)
Outline: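 The SH-SY5Y reporter protocol was run at 3 concentrations up to 38.3 uM (primary) or 11 concentrations (follow-up): 16 h compound, 100 nM thapsigargin for 4 h, then extracellular luciferase luminescence.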

[4] = molecular target: Protein phosphatase 1D (Homo sapiens) (UniProt O15297); test: RapidFire Mass Spectrometry qHTS Assay for Modulators of WT P53-Induced Phosphatase 1 (WIP1) (AID 1347424);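 further: amount of dephosphorylated VEPPL-S-QETFS peptide product formed by WIP1; series mostly up to about 63 µM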
Protein phosphatase 1D (Homo sapiens), sequence (O15297 whole entry, looked up): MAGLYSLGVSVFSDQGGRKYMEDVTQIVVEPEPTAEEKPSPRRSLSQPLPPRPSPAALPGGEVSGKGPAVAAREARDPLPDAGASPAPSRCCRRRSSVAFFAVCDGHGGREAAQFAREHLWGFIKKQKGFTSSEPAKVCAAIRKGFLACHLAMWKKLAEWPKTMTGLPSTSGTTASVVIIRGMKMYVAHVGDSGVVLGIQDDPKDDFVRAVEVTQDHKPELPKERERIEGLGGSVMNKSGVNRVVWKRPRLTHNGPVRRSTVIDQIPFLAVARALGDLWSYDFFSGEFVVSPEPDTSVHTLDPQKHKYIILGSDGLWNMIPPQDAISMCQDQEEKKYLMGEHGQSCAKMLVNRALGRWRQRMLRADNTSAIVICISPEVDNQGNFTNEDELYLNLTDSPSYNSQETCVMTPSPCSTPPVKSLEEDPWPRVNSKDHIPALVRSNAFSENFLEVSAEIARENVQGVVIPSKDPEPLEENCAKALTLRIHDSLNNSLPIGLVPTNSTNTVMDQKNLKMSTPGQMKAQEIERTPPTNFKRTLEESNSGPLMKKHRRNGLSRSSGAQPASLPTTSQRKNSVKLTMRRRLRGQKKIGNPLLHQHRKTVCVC
Outline: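 Mass-spectrometric measurement of dephosphorylated peptide after a 5 min room-temperature reaction of 10 nM WIP1 with 2 uM phosphopeptide, following 1 h compound preincubation in 30 mM MgCl2 buffer.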

[5] = molecular target: Protein phosphatase 1D (Homo sapiens) (UniProt O15297); test: Rhodamine-PBP qHTS Assay for Modulators of WT P53-Induced Phosphatase 1 (WIP1) (AID 1347425)
Outline: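 The read-out is the change in Rhodamine-PBP fluorescence (f1 - f0, ex 525/em 598 nm) as Pi is released, read each minute for 11 min. Final reaction: 5 nM WIP1, 10 uM phosphopeptide VEPPL-pS-QETFS, 10 uM Rh-PBP, 50 mM Tris-HCl pH 7.5, 30 mM MgCl2. Compound was preincubated with enzyme for 1 hour at room temperature.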

[6] = molecular target: Cytochrome P450 2C9 (Homo sapiens) (UniProt P11712); test: Cytochrome P450 family 2 subfamily C member 9 (CYP2C9) small molecule antagonists: luciferase biochemical (cell-free) qHTS assay (AID 1645842; active means well fitted curve in the direction sought with a large enough effect in the repeat runs; an effect the other way counts as inactive or inconclusive; further: series mostly up to about 57 µM; nearly all actives have a fitted effect of over 55% in size)
Cytochrome P450 2C9 (Homo sapiens), sequence (P11712 whole entry, looked up): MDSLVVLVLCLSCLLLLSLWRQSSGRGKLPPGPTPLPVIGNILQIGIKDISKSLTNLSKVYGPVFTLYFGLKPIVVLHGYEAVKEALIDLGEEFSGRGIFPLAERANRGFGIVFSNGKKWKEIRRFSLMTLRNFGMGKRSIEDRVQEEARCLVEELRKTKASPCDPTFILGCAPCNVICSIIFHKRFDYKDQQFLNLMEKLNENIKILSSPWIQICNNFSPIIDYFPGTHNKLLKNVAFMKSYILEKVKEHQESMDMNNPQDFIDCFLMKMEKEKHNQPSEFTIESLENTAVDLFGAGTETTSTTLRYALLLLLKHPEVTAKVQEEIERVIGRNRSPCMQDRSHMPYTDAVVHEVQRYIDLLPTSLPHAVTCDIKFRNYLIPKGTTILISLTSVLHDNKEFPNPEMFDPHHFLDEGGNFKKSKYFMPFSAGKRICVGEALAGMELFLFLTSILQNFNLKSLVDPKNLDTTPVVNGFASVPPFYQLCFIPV
Outline: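 P450-Glo CYP2C9 system: proluciferin substrate with enzyme in mix containing 0.4% BSA, 10 min at room temperature, then NADPH regeneration solution added and incubated 1 h at 37C. Detection reagent stopped reaction; luminescence read after 20 min as RLU.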

[7] = molecular target: Cytochrome P450 2D6 (Homo sapiens) (UniProt P10635); test: Cytochrome P450 family 2 subfamily D member 6 (CYP2D6) small molecule antagonists: luciferase biochemical (cell-free) qHTS assay (AID 1645840; active means well fitted curve in the direction sought with a large enough effect in the repeat runs; an effect the other way counts as inactive or inconclusive; further: series mostly up to about 57 µM; nearly all actives have a fitted effect of over 55% in size)
Cytochrome P450 2D6 (Homo sapiens), sequence (P10635 whole entry, looked up): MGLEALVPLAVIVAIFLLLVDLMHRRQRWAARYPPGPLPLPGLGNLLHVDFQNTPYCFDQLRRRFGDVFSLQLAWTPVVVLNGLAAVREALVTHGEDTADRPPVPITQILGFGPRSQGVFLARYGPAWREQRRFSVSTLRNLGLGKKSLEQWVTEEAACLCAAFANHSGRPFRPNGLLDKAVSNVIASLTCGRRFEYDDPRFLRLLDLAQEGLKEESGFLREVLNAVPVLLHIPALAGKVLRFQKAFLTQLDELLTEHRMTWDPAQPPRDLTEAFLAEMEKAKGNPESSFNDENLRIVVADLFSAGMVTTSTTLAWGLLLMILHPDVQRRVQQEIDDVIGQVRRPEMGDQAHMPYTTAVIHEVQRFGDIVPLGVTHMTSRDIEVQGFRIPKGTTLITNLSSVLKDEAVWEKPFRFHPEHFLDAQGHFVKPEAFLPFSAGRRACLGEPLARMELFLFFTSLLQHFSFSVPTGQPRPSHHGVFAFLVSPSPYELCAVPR
Outline: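 P450-Glo CYP2D6 system: proluciferin substrate converted by enzyme to luciferin, read by luminescence proportional to activity. Enzyme-substrate mix with compound 10 min at room temperature, then NADPH regeneration 1 h before detection reagent.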

N#Cc1c(O)c2c(-c3ccc(-c4ccccc4O)cc3)csc2[nH]c1=O
Potency [1]: inactive
outcome [2]: inactive

O=C(NCCS(=O)(=O)c1ccc(C(F)(F)F)cn1)c1ccc(Cl)cc1
Potency [1]: inactive
outcome [2]: inactive

CN1CCN(c2cc(C(=O)Nc3ccc4c(c3)-c3c(c(C(N)=O)nn3-c3ccc(F)cc3)CC4)c(Cl)cn2)CC1
Potency [1]: 18.6 µM (active)
outcome [2]: inactive
Potency [3]: inactive

Cc1nc2cnc3ccc(C#Cc4cccnc4)cc3c2n1-c1ccc(C(C)(C)C#N)cc1
Potency [1]: 14.7 µM (active)
outcome [2]: inactive
Potency [3]: inactive

COCCn1c2c([n+](Cc3cnccn3)c1C)C(=O)c1ccccc1C2=O
Potency [1]: 2.34 µM (active)
outcome [2]: inactive
Potency [3]: inactive

C=CC(=O)Nc1cc2c(Nc3ccc(F)c(Cl)c3)ncnc2cc1OCCCN1CCOCC1
Potency [1]: 11.7 µM (active)
Potency [4]: inactive
outcome [5]: inactive
outcome [2]: inactive
Potency [3]: inactive
Potency [6]: inactive

O=C(O)[C@H](Cc1c[nH]c2ccccc12)N1C(=O)c2ccccc2C1=O
Potency [1]: inactive
outcome [2]: inactive
Potency [3]: inactive

CC[C@@H]1C(=O)N(C)c2cnc(Nc3ccc(C(=O)NC4CCN(C)CC4)cc3OC)nc2N1C1CCCC1
Potency [1]: 16.5 µM (active)
outcome [2]: inactive
Potency [3]: inactive

CC1(C)CCC(c2ccc(Cl)cc2)=C(CN2CCN(c3ccc(C(=O)NS(=O)(=O)c4ccc(N[C@H](CCN5CCOCC5)CSc5ccccc5)c(S(=O)(=O)C(F)(F)F)c4)cc3)CC2)C1
Potency [1]: inactive
outcome [2]: inactive
Potency [3]: inactive

CC(C)(C)c1cc(C(C)(C)C)c(NC(=O)c2c[nH]c3ccccc3c2=O)cc1O
Potency [1]: 23.4 µM (active)
outcome [2]: inactive
Potency [3]: inactive

CC[C@@]1(O)C(=O)OCc2c1cc1n(c2=O)Cc2cc3cc(O)ccc3nc2-1
Potency [1]: 3.3 µM (active)
outcome [2]: inactive
Potency [3]: inactive

Cc1c(NC(=O)OC[C@@H]2COCCN2)cn2ncnc(Nc3ccc4c(cnn4Cc4cccc(F)c4)c3)c12
Potency [1]: inactive
outcome [2]: inactive
Potency [3]: inactive

CC(C)Nc1cc(C(F)(F)F)cc2nc(NC(=O)c3cccnc3)nn12
Potency [1]: inactive
outcome [2]: inactive
Potency [3]: inactive
Potency [7]: inactive

C=CCn1c(=O)c2cnc(Nc3ccc(N4CCN(C)CC4)cc3)nc2n1-c1cccc(C(C)(C)O)n1
Potency [1]: inactive
outcome [2]: inactive
Potency [3]: inactive
Potency [7]: inactive

CCCCCCCCCC(=O)N[C@@H](Cc1c[nH]c2ccccc12)C(=O)N[C@H](CC(N)=O)C(=O)N[C@@H](CC(=O)O)C(=O)N[C@@H]1C(=O)NCC(=O)N[C@@H](CCCN)C(=O)N[C@@H](CC(=O)O)C(=O)N[C@H](C)C(=O)N[C@@H](CC(=O)O)C(=O)NCC(=O)N[C@H](CO)C(=O)N[C@@H]([C@@H](C)CC(=O)O)C(=O)N[C@@H](CC(=O)c2ccccc2N)C(=O)O[C@@H]1C
Potency [1]: inactive
outcome [2]: inactive
Potency [3]: inactive

CC(C)c1ccc(Cn2ccc3c4c(N)nc(NC5CC5)nc4ccc32)cc1
Potency [1]: 4.66 µM (active)
outcome [2]: inactive
Potency [3]: inactive

COc1cc(C(=O)N2CCC(N3CCN(C)CC3)CC2)ccc1Nc1ncc2c(n1)N(C)c1ccccc1C(=O)N2C
Potency [1]: 23.4 µM (active)
outcome [2]: inactive
Potency [3]: inactive
Potency [7]: inactive

C[C@@H]1CN(CC(=O)Nc2ccc3c(c2)Cc2cccc(-c4cc(=O)cc(N5CCOCC5)o4)c2S3)C[C@H](C)O1
Potency [1]: inactive
outcome [2]: inactive
Potency [3]: inactive

Clc1ccc2ncc(-c3cccc(NC4CNC4)n3)n2c1
Potency [1]: inactive
outcome [2]: inactive
Potency [3]: inactive

COc1ccc(CC2SC(=O)NC2=O)cc1C(=O)NCc1ccc(C(F)(F)F)cc1 (stereo not given)
Potency [1]: inactive
outcome [2]: inactive
Potency [3]: inactive

O=c1[nH]c(=O)n(C2CCCO2)cc1F (stereo not given)
Potency [1]: inactive
outcome [2]: inactive
Potency [3]: inactive

CC(=O)OCCN1C(=O)c2c(C)nc3ccc(S(=O)(=O)N4CCOCC4)cc3c2C1=O
Potency [1]: inactive
outcome [2]: inactive
Potency [3]: inactive

CCN(CC)CCCCNc1ncc2cc(-c3cc(OC)cc(OC)c3)c(NC(=O)NC(C)(C)C)nc2n1
Potency [1]: 29.4 µM (active)
outcome [2]: inactive
Potency [3]: inactive

COc1cc2c(Oc3ccc4[nH]c(C)cc4c3F)ncnc2cc1OCCCN1CCCC1
Potency [1]: 20.8 µM (active)
outcome [2]: inactive
Potency [3]: inactive

C[C@@H]1COC(Nc2ccc3ncnc(Nc4ccc(OCc5nccs5)c(Cl)c4)c3c2)=N1
Potency [1]: 16.5 µM (active)
outcome [2]: inactive
Potency [3]: inactive

COc1cccc2nc(-c3cccs3)nc(NN3C(=O)C=C(C)C3=O)c12
Potency [1]: 2.94 µM (active)
outcome [2]: inactive
Potency [3]: inactive

CCN1CCN(Cc2ccc(-c3cc4c(N[C@H](C)c5ccccc5)ncnc4[nH]3)cc2)CC1
Potency [1]: 18.6 µM (active)
outcome [2]: inactive
Potency [3]: inactive

N#CCNC(=O)c1ccc(-c2ccnc(Nc3ccc(N4CCOCC4)cc3)n2)cc1
Potency [1]: 11.7 µM (active)
outcome [2]: inactive
Potency [3]: inactive

COCCOc1ccc2c(c1)ncn2-c1ccc2cccc(N3CCC(N)CC3)c2n1
Potency [1]: 1.86 µM (active)
outcome [2]: inactive
Potency [3]: inactive

CCc1c2c(nc3ccc(O)cc13)-c1cc3c(c(=O)n1C2)COC(=O)[C@]3(O)CC
Potency [1]: 1.17 µM (active)
outcome [2]: inactive
Potency [3]: inactive

Cc1ccc(C(N)=O)cc1Nc1nccc(-c2cn(C(C)C)c3cnccc23)n1
Potency [1]: 8.29 µM (active)
outcome [2]: inactive
Potency [3]: inactive

c1cc(-c2cnn3cc(-c4ccc(OCCN5CCCCC5)cc4)cnc23)ccn1
Potency [1]: 10.4 µM (active)
outcome [2]: inactive
Potency [3]: inactive
